This passage reports outcome and AC50 results from PubChem BioAssay (EPA / NIEHS).

Inconclusive results are not listed. Calls of active or inactive are those of the source. Rule for the calls, unless noted: active = hit-call score of the fitted dose curve at least 0.9, where 1 is the maximum; inactive = score below 0.9.

A short description of test [1]: CCTE_Shafer_MEA_acute_spike_number: CCTE's Neural Acute Assay for Total Number of Spikes, Shafer Lab (AID 2284008).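 For AC50: curve fitted for decrease in spike count so AC50 reflects inhibitors.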 In a few lines: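 Using an adaptive detector set to 8x rms noise, spikes were counted in 40-min windows before and after compound addition (0.03-40 uM) to rat cortical networks at 37 C; the well-level change from baseline was analysed relative to DMSO.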

Test [2] in a line: CCTE_Shafer_MEA_acute_firing_rate_mean: CCTE's Neural Acute Assay for Mean Firing Rate, Shafer Lab (AID 2284009).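 Note: analyzed for loss of signal so actives lower firing rate relative to DMSO.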 The gist of the method:
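Spontaneous spiking of primary rat cortical networks, DIV 13/15, 37 C. Compound 0.03-40 uM, n ≥3 wells; 40 min baseline vs 40 min treated. Endpoint fitted in loss-of-signal direction against DMSO.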

The nature of test [3]: CCTE_Harrill_HTTr_Viability_MCF7: CCTE's 6-hour Cell Viability Assessment for the High-Throughput Transcriptomics (HTTr) Platform, in MCF-7 cells cultured in DMEM + 10% fetal bovine serum, Harrill Lab (AID 2284010). The gist of the method: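 PI exclusion, high-content imaging; 8-pt dilution series, 6 h exposure; bidirectional fit vs DMSO (neg. ctrl/baseline); gain of signal = loss of membrane integrity.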

Test [4] can be described thus: CCTE_Harrill_HTTr_Apoptosis_MCF7: CCTE's 6-hour Apoptosis Assessment for the High-Throughput Transcriptomics (HTTr) Platform, in MCF-7 cells cultured in DMEM + 10% fetal bovine serum, Harrill Lab (AID 2284011). In a few lines:
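Apoptosis in MCF-7 cells grown in DMEM with 10% fetal bovine serum was scored after a six hour exposure by high content imaging of caspase-3/7 activation (CellEvent Caspase 3/7 Green), with DMSO serving as negative control and baseline.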

The nature of test [5]: CCTE_Harrill_HTTr_CellCount_MCF7: CCTE's Cell Proliferation Assessment for the High-Throughput Transcriptomics (HTTr) Platform, Harrill Lab (AID 2284012; active = hit-call score of the fitted dose curve at least 0.9, where 1 is the maximum;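 note: count of Hoechst-stained nuclei per well by high-content imaging in MCF-7 cells; cells exposed to compound for six hours; intended direction is loss of nuclei count meaning fewer cells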). In a few lines:
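Readout: Hoechst nuclear count by high-content imaging. MCF-7, 8-point dilution series, 6 h exposure. Bidirectional fit vs DMSO baseline.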

Test [6] can be described thus: CCTE_Shafer_MEA_acute_burst_number: CCTE's Neural Acute Assay for Single-Electrode Bursts, Shafer Lab (AID 2284013). In a few lines:
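Burst totals were derived with adaptive spike detection (8x rms threshold) on filtered signals from rat cortical cultures; change relative to pre-treatment baseline after 40-min compound exposure (0.03-40 uM) was fitted in the negative direction against DMSO.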

Test [7] is described as follows: CCTE_Shafer_MEA_acute_burst_duration_mean: CCTE's Neural Acute Assay for Mean Burst Duration, Shafer Lab (AID 2284014).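 Note: hits are decreases in mean burst duration relative to DMSO controls.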 In a few lines: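 Acute exposure of mature rat cortical networks (DIV 13 or 15) grown on microelectrode arrays to 0.03-40 uM compound. Mean burst duration compared with the 40-min pre-dose baseline over a 40-min post-dose recording at 37 C.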
Test [8] can be described thus: CCTE_Shafer_MEA_acute_interburst_interval_mean: CCTE's Neural Acute Assay for Mean Interburst Interval, Shafer Lab (AID 2284016).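 Note: percent change of mean interburst interval versus each well's own pre-dose baseline; curves fitted for decrease in interburst interval relative to DMSO.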 In a few lines: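 MEA recording of spontaneous network bursting in primary rat cortical cultures; mean interburst interval was compared before and after a 40-min compound exposure (0.03-40 uM) and expressed as percent change, relative to DMSO.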

The nature of test [9]: CCTE_Shafer_MEA_acute_burst_percentage_std: CCTE's Neural Acute Assay for Standard Deviation of Burst Percentage, Shafer Lab (AID 2284018).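 Note: fitted in the negative direction so actives lower burst percentage SD.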 In a few lines: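 Primary rat cortical neurons on 16-electrode MEA wells were recorded 40 min at baseline (DIV 13 or 15), then 40 min after compound (0.03-40 uM), at 37 C. Well value is SD across electrodes of spikes-in-bursts/total spikes; endpoint is percent change, DMSO-referenced.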

The nature of test [10]: CCTE_Shafer_MEA_acute_per_network_burst_spike_number_mean: CCTE's Neural Acute Assay for Average Number of Spikes in a Network Burst, Shafer Lab (AID 2284019).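 For AC50: curve fitted for loss of signal so actives reduce spikes per network burst.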 The gist of the method:
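Acute exposure of rat primary cortical networks (DIV 13/15) on MEAs; adaptive spike detection at 8x rms noise, 37 C. Percent change in spikes per network burst after 40 min with compound (0.03-40 uM), negative direction vs DMSO.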

Test [11] can be described thus: CCTE_Shafer_MEA_acute_burst_percentage_mean: CCTE's Neural Acute Assay for Percentage of Spikes in a Burst, Shafer Lab (AID 2284017).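 For AC50: curve fitted for loss of signal so potency reflects decreased burst percentage.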 The gist of the method:
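Compounds were tested at 0.03-40 uM on primary rat cortical neuron networks grown over microelectrodes, with at least three wells per compound. Spontaneous firing was recorded for 40 min before and 40 min after dosing, and the change in burst percentage was computed per well.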

For the compound `c1ccc(NNc2ccccc2)cc1`, the compound was called inactive in test [1], in test [2], in [3], in test [4], in test [5] and in [6]. In addition, the call in test [7], in test [8], in [9] and in [10] was inactive.

For `CN(C)C(=O)Nc1ccc(Cl)cc1`, the outcome in test [3], in [4] and in [5] was inactive.

For `ClCCOCCCl`, the compound was called inactive in test [1], in test [2], in test [3], in test [4], in [6] and in test [7]. For the same compound, the result in test [8], in test [11], in [9] and in [10] was inactive.

As for `CCCCCCCCCCCCCN1CC(C)OC(C)C1` (stereo not given), the outcome in test [3], in test [4] and in test [5] was inactive.

`O=Cc1ccco1`: the compound was called inactive in test [1], in [2], in test [7], in test [8], in [11] and in [9]. Moreover, in test [10], the call was inactive.

As to `Cc1ccc(N=C=O)cc1N=C=O`, the outcome in [3] and in test [4] was inactive.

`CC(C)(C)OOC(C)(C)CCC(C)(C)OOC(C)(C)C`: the outcome in [3], in test [4] and in [5] was inactive.

Regarding `OCCOCCO`, the outcome in test [3], in [4] and in test [5] was inactive.

Consider `Nc1cc(Cl)cc(C(=O)O)c1Cl`, for which the outcome in [3], in test [4] and in [5] was inactive.

On to `[O-][Cl+]O`, for which the result in [3] and in test [4] was inactive.

For the compound `Brc1ccc(Oc2ccccc2)cc1`, the outcome in test [3], in test [4] and in [5] was inactive.

As for `Clc1ccccc1Cl`, the outcome in test [3] and in test [4] was inactive.

Consider `Cc1ccc(N)cc1`, for which the result in test [3], in [4] and in test [5] was inactive.

On to `CCCCCCCCOC(=O)c1ccc(C(=O)OCCCCCCCC)c(C(=O)OCCCCCCCC)c1`, for which the outcome in test [3], in [4] and in test [5] was inactive.

With `c1ccc2c(c1)oc1ccccc12`, the outcome in [3] and in test [4] was inactive.

Take `CCOc1cccc(C2(N3CCN(c4ccccc4)CC3)CCC(C)CC2)c1` (stereo not given): the result in [3], in [4] and in [5] was inactive.

`Nc1ccc(Cc2ccc(N)cc2)cc1`: the outcome in test [3] and in [4] was inactive.

In the case of `Nc1ccc(Oc2ccc(N)cc2)cc1`, the result in [3], in [4] and in [5] was inactive.

As to `c1ccc2c(c1)-c1cccc3cccc-2c13`, the outcome in test [3] and in test [4] was inactive.

In the case of `OCCCl`, the outcome in [3] and in test [4] was inactive.

Broadly, the AC50 is the concentration at which the activity in the assay is half-maximal. Consider `Clc1ccc(C(c2ccc(Cl)cc2)C(Cl)Cl)cc1`, for which the AC50 in test [1] is 2.95 µM (active); in test [2], 2.94 µM (active); in [6], 2.56 µM (active); in test [11] it was 5.41 µM (active); in test [10], 2.37 µM (active). For the same compound, the result in test [3], in [4], in test [5], in test [7], in test [8] and in test [9] was inactive.

On to `Cn1cc(-c2ccccc2)c(=O)c(-c2cccc(C(F)(F)F)c2)c1`, for which the outcome in test [3] and in [4] was inactive.

For `C1=Cc2cccc3cccc1c23`, the result in test [3], in test [4] and in [5] was inactive.

As to `Cc1ccc([N+](=O)[O-])cc1`, the outcome in test [3] and in [4] was inactive.

Regarding `Cc1cccc(N)c1N`, the outcome in test [3] and in [4] was inactive.

With `CC(O)CCO` (stereo not given), the result in test [3], in [4] and in test [5] was inactive.

As to `C=CCc1ccc2c(c1)OCO2`, the result in [3] and in test [4] was inactive.

As to `O=P(OCCCl)(OCCCl)OCCCl`, the outcome in test [1], in test [2], in [3], in [4], in test [5] and in test [6] was inactive. The call in [7], in test [8], in test [11], in test [9] and in [10] was inactive.

In the case of `N#CC(Br)(Br)C(N)=O`, the result in [3], in test [4] and in test [5] was inactive.

As to `c1ccc(C2CO2)cc1` (stereo not given), the outcome in test [3], in [4] and in test [5] was inactive.

For the compound `CCC12COCN1COC2`, the outcome in [3], in test [4] and in test [5] was inactive.

As to `CN(C)c1ccccc1`, the result in test [3], in [4] and in [5] was inactive.

As to `O=[N+]([O-])c1ccc(Oc2ccc(Cl)cc2Cl)cc1`, the AC50 in test [1] is 9.28 µM (active); in [2] it was 9.76 µM (active); in test [8], 4.1 µM (active); in test [11] it was 10.6 µM (active). The result in test [3], in test [4], in [5], in [6], in [7] and in test [9] was inactive. Also, in test [10], the compound was called inactive.
